Measured values from PubChem BioAssay AID2732 (Emory University Molecular Libraries Screening Center, 2010).
Hit rate of the full screen: of about 220,000 compounds, about 8,200 (3.7%) were called active. For the sample, actives were picked, then their nearest neighbours and some compounds at random. Unmarked numbers belong to inactive results.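 The calls were made as follows: active = compounds that reduced the stress-induced luciferase reporter signal by more than about 70% of percent inhibition (limit read from the data); inactive = the rest.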

Assay: blockers of ER-stress CHOP reporter expression – cell-based, unfolded protein response, luciferase reporter, primary screen (AID 2732);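 also: 0% = tunicamycin plus vehicle and 100% = wells without tunicamycin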
Conditions: CHO-K1 CHOP-promoter luciferase, tunicamycin-induced, 15-18 h; at 10 µM; active compounds read high

SMILES	inhibition
Cc1ccccc1N1CCN(Cc2nc(Cc3ccccc3F)no2)CC1	-7.61%
COCCN(CCOC)S(=O)(=O)c1ccc(C(=O)Nc2nc3c(s2)CCc2ccccc2-3)cc1	82.3% (active)
COc1ccc(C(=O)Nc2ccc(CN3CCOCC3)cc2)cc1	-29.9%
O=C(CSc1cccc2cccnc12)N/N=C/c1cccnc1	42.7%
Cc1cc(C(=O)Nc2c(C)nn(Cc3ccccc3)c2C)on1	11.6%
CCOc1ccc(S(=O)(=O)N2CCCCCC2)c2ccccc12	71.1% (active)
Cc1ccc(S(=O)(=O)N(C)CC(=O)OCC(=O)Nc2ccccc2)cc1	-0.65%
CC1Cc2ccccc2N1S(=O)(=O)c1ccc(Cl)nc1 (stereo not given)	9.84%
CO/N=C/c1ccc(N2CCN(C(=O)c3cccc(Cl)c3)CC2)c([N+](=O)[O-])c1	71.8% (active)
CC(=O)N1CCN(CC(=O)Nc2ccc(SC(F)F)cc2)CC1	16.9%
Cc1ccc(Oc2cc(NC(=O)CCCn3nc(C)c([N+](=O)[O-])c3C)cc([N+](=O)[O-])c2)cc1	71.1% (active)
CC(=O)N1CCC(N(C(=O)Nc2ccc(Cl)cc2)C(C)C)CC1	15.3%
O=C(Nc1ccccc1C(F)(F)F)N1CCCC1c1cccnc1 (stereo not given)	4.33%
CCOC(=O)C1=C(CN2CCCCCC2)NC(=O)NC1c1cccc([N+](=O)[O-])c1 (stereo not given)	-12.3%
Cc1ccc(-c2csc(NNC(=O)c3ccccc3)n2)cc1	21.4%
CCS(=O)(=O)Nc1cccc(-c2cc(-c3ccccc3)c3cc(C)ccc3n2)c1	78.8% (active)
Cc1ccc(C(=O)N2CCN(C3CCCCC3)CC2)s1	12.7%
COc1cccc(NC(=O)CN2CCN(c3nc(-c4cccc(OC)c4)cs3)CC2)c1	19.3%
COc1cc(OC)c(OC)cc1/C=N/Nc1ncnc2c1[nH]c1ccc(C)cc12	-33.8%
CCOc1ccc(C2NC(=S)NC3=C2CCc2ccccc23)cc1 (stereo not given)	-10.8%
CCN(CC)CCCN=Cc1c(O)n(-c2ccc(C)cc2)c(=O)c2ccccc12	6.14%
CSc1ccc(S(=O)(=O)Nc2cccc(F)c2)cc1	74.6% (active)
Nc1c(C(=O)c2cccs2)sc2nsc(SCCN3CCCCC3)c12	-55.6%
C=CCn1c(C)cc(C2=NNC(=NCC)SC2)c1C	105% (active)
c1ccc(CC2CCN(c3nc4ccccc4n4cnnc34)CC2)cc1	76.1% (active)

SMILES	inhibition
CCCc1c(C(=O)O)cnn1-c1ccc(Cl)cc1	-2.68%
COc1ccc(NC(=S)Nc2ccccc2Cl)cn1	1.96%
N#Cc1ccccc1NC(=O)COc1c(Br)cc(Br)c2cccnc12	88.1% (active)
O=C(CN1CCCCC1)Nc1ccccc1Cl	10.1%
C/C(=N\OCC(=O)O)c1ccc(Cl)cc1	-4.7%
CSc1nc(-c2ccco2)nn1C(=O)CCc1ccccc1	37.2%
Clc1ccccc1CSc1nnc(-c2ccco2)c(-c2ccco2)n1	71.2% (active)
Cc1ccc(-c2nnc(-c3ccc(NC(=O)c4cccs4)cc3)o2)cc1	89% (active)
CCC(C)(C)NC(=O)C(c1ccc(O)cc1)N(C(=O)Cn1nnc2ccccc21)c1ccc(NC(C)=O)cc1 (stereo not given)	4.95%
Cc1cnc(C(=O)OCC(=O)NCCCc2ccccc2)cn1	4.94%
CS(=O)(=O)c1sc(C(=O)NC(=S)Nc2ccc(OC(F)(F)F)cc2)c2c1C=CCC2	-21.9%
Cc1ccc(S(=O)(=O)N2CCN(Cc3cccc(C)c3O)CC2)cc1	83% (active)
Cc1cc(=O)oc2cc(OCC(=O)Nc3nnc(C4CC4)s3)ccc12	1.52%
NC1=NC(=O)C(Cc2cccc(Cl)c2Cl)S1 (stereo not given)	-11.3%
CNC(=S)NNC(=O)c1ccc(N(C)C)cc1	-5.96%
NCC(=O)c1cccc2ccc[n+]([O-])c12	-8.9%
CC(C)(C)C(=O)OCc1nc(-c2ccc(O)c(O)c2)cs1	-105%
O=C(O)C1CCN(C(=O)c2cc(F)cc3c2OCOC3)CC1	12.2%
Nc1nnc(SCC(=O)NC2CCCc3ccccc32)s1 (stereo not given)	12.6%
CCCn1c(C)cc(C(=O)COC(=O)c2c(C)nn(-c3ccccc3)c2C)c1C	52.2%
COc1ccc(C(=O)Nc2ccccc2C(=O)N/N=C/c2ccc(O)c(OC)c2)cc1	88.8% (active)
CCOC(=O)c1[nH]c2c(c1C)C(=O)CC(c1ccc(N(C)C)cc1)C2 (stereo not given)	9.42%
CC(=O)OCCOCn1cnn2c(=O)c(Br)c(C)nc12	7.79%
NS(=O)(=O)c1ccc(CNC(=O)c2cnccn2)cc1	-3.79%
Cc1ccc(SCc2c(C(=O)N/N=C/C3CC=CCC3)nnn2-c2nonc2N)cc1 (stereo not given)	36.4%

SMILES	inhibition
O=C(c1ccc(CSc2ccccc2)cc1)N1CCCCCC1	23.8%
N#CCc1ccc(OC(=O)c2cccnc2)cc1	12.3%
COc1ccc(C(=O)NCC(=O)N/N=C/c2ccc([N+](=O)[O-])o2)cc1OC	-82.2%
COc1ccc2nc(/N=C(\N)NC(=O)Nc3ccccc3)nc(C)c2c1	29.8%
Cc1ccc(S(=O)(=O)/N=C(/NC(=S)Nc2c(C)n(C)n(-c3ccccc3)c2=O)c2ccccc2)cc1	5.21%
CCOc1ccc(Nc2nc(Cl)nc(N3CCN(c4ccc(OC)cc4)CC3)n2)cc1	72.4% (active)
COCCNc1nc(-c2ccccc2)nc2c1oc1ccccc12	37.1%
Cc1ccc(NC(=O)C(=O)NCc2ccc(/C=N/NC(=O)c3c(C)nc4cc(C)ccn34)o2)cc1	78.9% (active)
COc1cccc(CNC(=O)c2n[nH]c3ccccc23)c1	15.2%
CCc1nc2sc(C(=O)O)c(N)c2c2c1CCCC2	3.45%
O=C(Nc1cccc([N+](=O)[O-])c1)Nc1ccc(Cl)cn1	2.82%
Cc1ccccc1CSc1nnc(CCCCCNC(=O)OC(C)(C)C)o1	12.7%
O=C(CSc1nnnn1-c1ccc(O)cc1)c1ccc(F)cc1	17%
O=C(CN1CCN(Cc2ccc(F)cc2Cl)C1=O)NCc1cccs1	5.73%
Cc1ccc(C(=O)NNc2ncnc3ccccc23)cc1	3.67%
O=C1CCC(=O)N1c1ccc(NCCc2ccccc2F)c([N+](=O)[O-])c1	20%
Cc1nc(SCC(=O)Nc2cc(C)on2)c2c(C)c(C)sc2n1	69.6%
O=C(CSc1nnc(Nc2ccccc2)s1)Nc1cccnc1Cl	-4.1%
Cc1ccc(F)cc1NC(=O)N1CCCN(c2ccc(C(F)(F)F)cn2)CC1	1.83%
COc1ccc([N+](=O)[O-])cc1N(CC(O)CN(CC(C)C)CC(C)C)S(=O)(=O)c1ccc(C)cc1 (stereo not given)	9.51%
NC(=O)Cc1ccc2c(c1)[nH]c1ccccc12	-13.9%
Cn1c(SCC(=O)N/N=C/c2ccc(O)c(O)c2)nc2ccccc21	-4.19%
Cc1ccc(S(=O)(=O)NC(=O)Nc2nc(-c3ccc(F)c(F)c3)cs2)cc1	1.74%
C[n+]1ccccc1C1CCCC/C1=N\Nc1ccc([N+](=O)[O-])cc1[N+](=O)[O-] (stereo not given)	8.15%
Cc1ccc(NC(=S)NC(=O)/C=C/c2ccc(Cl)cc2)cc1	17.9%

SMILES	inhibition
O=C(COC(=O)/C=C/c1ccc2c(c1)OCO2)NC1CCS(=O)(=O)C1 (stereo not given)	17.7%
Cc1csc(NC(=S)Nc2cccc(Cl)c2)n1	-212%
O=C(CC(c1ccccc1)c1cc(Cl)ccc1O)NCCN1CCOCC1 (stereo not given)	-2.25%
O=c1cc(N2CCN(Cc3ccccc3)CC2)c(-c2ccccc2)n[nH]1	26.9%
C=CCC(Nc1ccccc1)c1cccc(OC)c1OC (stereo not given)	29.3%
Cc1ccc(NC(=O)CC(=O)Nc2ccc(C)cc2)cc1	20.6%
CC(C)c1nc(N2CCOCC2)c(C#N)c2c1COC(C)(C)C2	60.3%
O=C1CCC(=O)N(O)CCCCCNC(=O)CCC(=O)N(O)CCCCCNC(=O)CCC(=O)N(O)CCCCCN1	3.7%
S=C(NCC1COc2ccccc2O1)Nc1ccc(Br)cc1 (stereo not given)	81.2% (active)
CC(=O)c1ccc(NC(=O)Nc2ccc([N+](=O)[O-])cc2C)cc1	51.8%
CC(C)(C)C(=O)Nc1c(Br)c(C2CC2)nn1-c1ccccc1	0.02%
Cc1ccc(OCC(=O)Nc2nnc(-c3ccco3)s2)cc1	82.2% (active)
Cc1ccc(OCC(=O)N/N=C/c2ccncc2)cc1	10%
c1ccc(-c2ccnc3nc(-n4cccc4)nn23)cc1	7.91%
CCCCC(=O)Nc1ccc(C(=O)Nc2cc(C(F)(F)F)ccc2Cl)cc1	94.3% (active)
CC1CCN(CCC(=O)Nc2ccccc2)CC1	-9.3%
CNC(=O)c1csc(Cc2c(Cl)sc3ccc(Cl)cc23)n1	30.4%
Cc1ccccc1NC(=O)Nc1ccccc1N1CCCCC1	28.6%
C=CCOC(=O)C1=C(C)NC(C)=C(C(=O)OCC=C)C1c1cccs1	86.8% (active)
COc1ccccc1NC(=O)CSc1nc2sc(C)c(C)c2c(=O)n1Cc1ccco1	-22.1%
Cn1c(=O)c2c(nc(OCc3cccnc3)n2Cc2ccccc2)n(C)c1=O	7.91%
CCCc1nc(N2CCN(C)CC2)c2sc(=S)n(-c3ccccc3)c2n1	74.7% (active)
CCn1c(SCC(=O)Nc2ccccc2F)nc2c(c1=O)SC(C)C2 (stereo not given)	-15.6%
CCCc1nc2ccccc2c(C(=O)OCC(=O)c2ccc3c(c2)NC(=O)CO3)c1CC	102% (active)
CCCCNc1nc2c(c(=O)n(C)c(=O)n2C)n1Cc1cccc(OC)c1	17.1%
